This is an account of results in PubChem BioAssay (EPA / NIEHS).

Activity calls are given as the source filed them. Rule for the calls: active = hit-call score of the fitted dose curve at least 0.9, where 1 is the maximum; inactive = score below 0.9.

Read-out in one test: Low-density lipoprotein receptor (LDLR), LDLR (gene 3949)
Put plainly: BSK_CASM3C_LDLR: BioMAP Diversity Plus: CASM3C Assay for Low-density lipoprotein receptor (LDLR) Biomarker Activity (AID 2283045).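 Note: LDLR protein level on the cell surface quantified by ELISA.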 The following applies: primary human coronary artery smooth muscle cells; actives raise or lower the signal.
In the case of `CC(Oc1cccc(Cl)c1)C(=O)O` (centres undefined), the outcome was inactive.

Consider `CCc1cccc(C)c1N(C(=O)CCl)C(C)COC` (centres undefined), for which the result was inactive.

As to `Cc1nn(-c2cc(NS(C)(=O)=O)c(Cl)cc2Cl)c(=O)n1C(F)F`, the result was inactive.

Turning to `N#CSCSC#N`, the result was inactive.

Regarding `Cc1ccn2nc(S(=O)(=O)Nc3c(F)cccc3F)nc2n1`, the outcome was inactive.

As for `C[N+]1(C)CCCCC1`, the outcome was inactive.

Turning to `CCCOc1nn(C(=O)NS(=O)(=O)c2ccccc2C(=O)OC)c(=O)n1C`, the outcome was inactive.

Regarding `Nc1nc(N)nc(NC2CC2)n1`, the result was inactive.

With `Nc1c(Cl)cc([N+](=O)[O-])cc1Cl`, the result was inactive.

With `CCc1cccc(CC)c1N(COC)C(=O)CCl`, the result was inactive.

With `CCCSP(=O)(OCC)Oc1ccc(Br)cc1Cl` (centres undefined), the result was inactive.

As to `S=C1NCCN1`, the outcome was inactive.

For the compound `CCOP(=S)(OCC)Oc1ccc([N+](=O)[O-])cc1`, the result was inactive.

As for `CCC(=O)Nc1ccc(Cl)c(Cl)c1`, the result was inactive.

As for `CCCCOC(=O)c1ccccc1C(=O)O`, the outcome was inactive.

On to `C#CC(C)(C)NC(=O)c1cc(Cl)cc(Cl)c1`, for which the outcome was inactive.

On to `COc1cc(OC)nc(Sc2cccc(Cl)c2C(=O)O)n1`, for which the result was inactive.

Read-out in the next test: Monocyte Chemoattractant Protein-1 (MCP1), CCL2 (gene 6347)
Put plainly: BSK_CASM3C_MCP1: BioMAP Diversity Plus: CASM3C Assay for Monocyte Chemoattractant Protein-1 (MCP1) Biomarker Activity (AID 2283046).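 Note: MCP-1 level quantified by ELISA 24 h after dosing.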 To be noted: primary human coronary artery smooth muscle cells; actives raise or lower the signal.
For `CN(C)C(=O)Nc1cccc(C(F)(F)F)c1`, the outcome was inactive.

Turning to `COP(=O)(NC(C)=O)SC` (centres undefined), the outcome was inactive.

`CN(C)NC(=O)CCC(=O)O`: the outcome was inactive.

For `C[Si](Cn1cncn1)(c1ccc(F)cc1)c1ccc(F)cc1`, the result was inactive.

The term AC50 denotes the midpoint of the concentration-response curve, whichever way the signal moves. Consider `CCCOCC(=Nc1ccc(Cl)cc1C(F)(F)F)n1ccnc1`, for which the AC50 was 26 µM (active).

`CC1=NNC(=O)N(/N=C/c2cccnc2)C1`: the result was inactive.

Take `C#CCC1=C(C)C(OC(=O)C2C(C=C(C)C)C2(C)C)CC1=O` (centres undefined): the result was inactive.

As to `COP(=O)(OC)C(O)C(Cl)(Cl)Cl` (centres undefined), the result was inactive.

In the case of `COP(=O)(OC)SCn1c(=O)oc2cc(Cl)cnc21`, the AC50 is 20 µM (active).

`CCOP(=S)(Oc1cnc(C(C)(C)C)nc1)OC(C)C` (centres undefined): the outcome was inactive.

In the case of `CNC(=O)ON=C(SC)C(=O)N(C)C`, the outcome was inactive.

On to `CCOP(=S)(OCC)SCCSCC`, for which the result was inactive.

Turning to `CNc1cnn(-c2cccc(C(F)(F)F)c2)c(=O)c1Cl`, the result was inactive.

In the case of `CC1(C(=O)Nc2ccc(O)c(Cl)c2Cl)CCCCC1`, the outcome was inactive.

In the case of `CN1COCN(Cc2cnc(Cl)s2)C1=N[N+](=O)[O-]`, the result was inactive.

For the compound `CCCCSP(=O)(SCCCC)SCCCC`, the outcome was inactive.

For the compound `CC(C1CC1)C(O)(Cn1cncn1)c1ccc(Cl)cc1` (centres undefined), the outcome was inactive.

In the case of `CC[C@H](C)[C@H]1O[C@]2(C=C[C@@H]1C)C[C@@H]1C[C@@H](C/C=C(\C)[C@@H](O[C@H]3C[C@H](OC)[C@@H](O[C@H]4C[C@H](OC)[C@@H](NC)[C@H](C)O4)[C@H](C)O3)[C@@H](C)/C=C/C=C3\CO[C@@H]4[C@H](O)C(C)=C[C@@H](C(=O)O1)[C@]34O)O2`, the AC50 is 12.9 µM (active).

In the case of `CC(C)=CC1C(C(=O)OCN2C(=O)C3=C(CCCC3)C2=O)C1(C)C` (centres undefined), the outcome was inactive.

Turning to `CC(Oc1cccc(Cl)c1)C(=O)O` (centres undefined), the outcome was inactive.

For the compound `CCc1cccc(C)c1N(C(=O)CCl)C(C)COC` (centres undefined), the result was inactive.

With `Cc1nn(-c2cc(NS(C)(=O)=O)c(Cl)cc2Cl)c(=O)n1C(F)F`, the outcome was inactive.

Consider `N#CSCSC#N`, for which the AC50 was 20.5 µM (active).

As to `Cc1ccn2nc(S(=O)(=O)Nc3c(F)cccc3F)nc2n1`, the outcome was inactive.

With `C[N+]1(C)CCCCC1`, the result was inactive.

For the compound `CCCOc1nn(C(=O)NS(=O)(=O)c2ccccc2C(=O)OC)c(=O)n1C`, the result was inactive.

`Nc1nc(N)nc(NC2CC2)n1`: the outcome was inactive.

As for `Nc1c(Cl)cc([N+](=O)[O-])cc1Cl`, the result was inactive.

In the case of `CCc1cccc(CC)c1N(COC)C(=O)CCl`, the result was inactive.

In the case of `CCCSP(=O)(OCC)Oc1ccc(Br)cc1Cl` (centres undefined), the outcome was inactive.

For the compound `S=C1NCCN1`, the result was inactive.

`CCOP(=S)(OCC)Oc1ccc([N+](=O)[O-])cc1`: the outcome was inactive.

Consider `CCC(=O)Nc1ccc(Cl)c(Cl)c1`, for which the result was inactive.

On to `CCCCOC(=O)c1ccccc1C(=O)O`, for which the result was inactive.

As to `C#CC(C)(C)NC(=O)c1cc(Cl)cc(Cl)c1`, the result was inactive.

Take `COc1cc(OC)nc(Sc2cccc(Cl)c2C(=O)O)n1`: the result was inactive.

Read-out in a further test: not listed separately
Put plainly: BSK_CASM3C_Proliferation: Cell Proliferation Assessment in the BioMAP Diversity Plus: CASM3C Assay (AID 2283047).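 Note: sulforhodamine B total protein stain as relative cell number at 560 nm; sub-confluent cells exposed 48 h before staining; fitted both ways against DMSO so gain or loss of cell number.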 The following applies: primary human coronary artery smooth muscle cells.
For `CN(C)C(=O)Nc1cccc(C(F)(F)F)c1`, the outcome was inactive.

On to `COP(=O)(NC(C)=O)SC` (centres undefined), for which the result was inactive.

As for `CN(C)NC(=O)CCC(=O)O`, the result was inactive.

As to `C[Si](Cn1cncn1)(c1ccc(F)cc1)c1ccc(F)cc1`, the outcome was inactive.

With `CCCOCC(=Nc1ccc(Cl)cc1C(F)(F)F)n1ccnc1`, the AC50 was 32.7 µM (active).

With `CC1=NNC(=O)N(/N=C/c2cccnc2)C1`, the outcome was inactive.

Take `C#CCC1=C(C)C(OC(=O)C2C(C=C(C)C)C2(C)C)CC1=O` (centres undefined): the concentration at half-maximal activity (AC50) was 26.8 µM (active).

On to `COP(=O)(OC)C(O)C(Cl)(Cl)Cl` (centres undefined), for which the AC50 was 20 µM (active).

As for `COP(=O)(OC)SCn1c(=O)oc2cc(Cl)cnc21`, the half-maximal activity concentration (AC50) is 21.5 µM (active).

Take `CCOP(=S)(Oc1cnc(C(C)(C)C)nc1)OC(C)C` (centres undefined): the AC50 is 32.2 µM (active).

Consider `CNC(=O)ON=C(SC)C(=O)N(C)C`, for which the outcome was inactive.

Take `CCOP(=S)(OCC)SCCSCC`: the outcome was inactive.

For the compound `CNc1cnn(-c2cccc(C(F)(F)F)c2)c(=O)c1Cl`, the outcome was inactive.

Consider `CC1(C(=O)Nc2ccc(O)c(Cl)c2Cl)CCCCC1`, for which the outcome was inactive.

In the case of `CN1COCN(Cc2cnc(Cl)s2)C1=N[N+](=O)[O-]`, the result was inactive.

As to `CCCCSP(=O)(SCCCC)SCCCC`, the concentration at half-maximal activity (AC50) is 36.8 µM (active).

Take `CC(C1CC1)C(O)(Cn1cncn1)c1ccc(Cl)cc1` (centres undefined): the result was inactive.

Take `CC[C@H](C)[C@H]1O[C@]2(C=C[C@@H]1C)C[C@@H]1C[C@@H](C/C=C(\C)[C@@H](O[C@H]3C[C@H](OC)[C@@H](O[C@H]4C[C@H](OC)[C@@H](NC)[C@H](C)O4)[C@H](C)O3)[C@@H](C)/C=C/C=C3\CO[C@@H]4[C@H](O)C(C)=C[C@@H](C(=O)O1)[C@]34O)O2`: the AC50 was 5.53 µM (active).

Take `CC(C)=CC1C(C(=O)OCN2C(=O)C3=C(CCCC3)C2=O)C1(C)C` (centres undefined): the AC50 is 20 µM (active).

`CC(Oc1cccc(Cl)c1)C(=O)O` (centres undefined): the outcome was inactive.

Turning to `CCc1cccc(C)c1N(C(=O)CCl)C(C)COC` (centres undefined), the outcome was inactive.

As for `Cc1nn(-c2cc(NS(C)(=O)=O)c(Cl)cc2Cl)c(=O)n1C(F)F`, the outcome was inactive.

On to `N#CSCSC#N`, for which the AC50 is 2.16 µM (active).

`Cc1ccn2nc(S(=O)(=O)Nc3c(F)cccc3F)nc2n1`: the outcome was inactive.

For the compound `C[N+]1(C)CCCCC1`, the result was inactive.

As to `CCCOc1nn(C(=O)NS(=O)(=O)c2ccccc2C(=O)OC)c(=O)n1C`, the result was inactive.

Take `Nc1nc(N)nc(NC2CC2)n1`: the result was inactive.

For `Nc1c(Cl)cc([N+](=O)[O-])cc1Cl`, the outcome was inactive.

As for `CCc1cccc(CC)c1N(COC)C(=O)CCl`, the result was inactive.

For `CCCSP(=O)(OCC)Oc1ccc(Br)cc1Cl` (centres undefined), the AC50 was 32.1 µM (active).

Consider `S=C1NCCN1`, for which the outcome was inactive.

Turning to `CCOP(=S)(OCC)Oc1ccc([N+](=O)[O-])cc1`, the result was inactive.

As to `CCC(=O)Nc1ccc(Cl)c(Cl)c1`, the result was inactive.

Turning to `CCCCOC(=O)c1ccccc1C(=O)O`, the outcome was inactive.

As to `C#CC(C)(C)NC(=O)c1cc(Cl)cc(Cl)c1`, the outcome was inactive.

As for `COc1cc(OC)nc(Sc2cccc(Cl)c2C(=O)O)n1`, the result was inactive.
